Rows were chosen to be rich in hits. Some 3.8% of all compounds tested hit in one or more screens of this group.
ATXN2 expr inh: inhibitors of ATXN2 expression | HEK-293 ATXN2-luciferase reporter, luminescence, 24 h | actives 0.72% (n = 360,000) | Potency, µM (doses to about 57 µM), for the others: at the top dose activity change, negative = inhibition, most hits filed as inhibitors; further: on the % scale 0 is the no-effect control and ±100 the full control effect; nearly all actives have a fitted effect of over 55% in size
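ATXN2-luciferase reporter cells (luciferase flanked by upstream and downstream ATXN2 gene portions) were treated 24 h at 37 °C with compounds at up to 57 uM. SteadyGlo luminescence gave expression; GF-AFC fluorescence gave viability.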
S2 tox: reduces viability in counter-screen for ATXN expression inhibitors; Potency, µM (doses to about 56.7 µM), most hits filed as cytotoxic; S2 cells (HEK-293 line with an ATXN2-luciferase reporter) viability, CellTiter-Fluor protease fluorescence, 24 h; actives 0.49% (n = 400,000); AID 651635; further: nearly all actives have a fitted effect of over 40% in size
HT1080NT lethal: kills 2HG-producing HT-1080-NT fibrosarcoma cells; HT-1080-NT fibrosarcoma viability, CellTiter-Glo ATP luminescence, 48 h; Potency, µM (doses to about 46.1 µM), for the others: top-dose activity, negative = less viability, most hits filed as cytotoxic; actives 1.6% (n = 360,000);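 further: NT is the 2HG producing partner of a matched IDH1 knockdown line; 0% = DMSO-treated cells and -100% = media-only wells without cells; nearly all actives have a fitted effect of over 55% in size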
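HT-1080-NT; 750 cells/well; 5% FBS RPMI; 48 h compound, 37 degrees C; CellTiter-Glo luminescence; curve fitting and curve-class assignment.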
HT1080 IDH1KD tx: toxicity to HT-1080 IDH1 knockdown cells (counter line); HT-1080 IDH1 knockdown viability, ATP luminescence, 48 h; Potency, µM (top dose mostly 46.1 µM), inactives show at the top dose activity, negative = toxicity, actives largely listed as cytotoxic; actives 2% (n = 360,000);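 further: 0% = DMSO wells and -100% = cell-free medium wells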
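% activity derives from luminescence (CellTiter-Glo), normalised to DMSO and no-cell wells. HT-1080-IDH1KD cells, 750/well, had 48 h compound exposure at 37 °C.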
TGFb inhibitor: TGF-b pathway inhibition; Potency, µM (titrated, usually from 46.1 µM), without a hit: at the top dose activity, negative = inhibition, hits mostly inhibitors; HepG2 CAGA-GFP TGF-b/SMAD3 reporter, GFP fluorescence, 18 h; TGF-beta stimulated, 500 pg/mL final; AID 588855; actives 1.2% (n = 410,000); further: on the % scale 0 is the no-effect control and ±100 the full control effect; nearly all actives have a fitted effect of over 65% in size
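Using HEPG2 CAGA-GFP reporter cells at 1000 cells/well, we pinned test compounds, stimulated with recombinant TGF-beta (500 pg/mL final) and measured total well GFP after 18 h.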
HepG2 viability: counter-screen for TGF-b inhibitors: cytotoxicity in HepG2 cells; HepG2 CAGA-GFP viability, ATP luminescence, 18 h; Potency, µM (series often up to 46.1 µM), for inactives: top-dose activity change, negative = cytotoxicity, hits mostly cytotoxic; actives 0.76% (n = 410,000)
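CellTiter-Glo luminescence gave cytotoxicity after 18 hours at 37 degrees C. The cells were HepG2 CAGA-GFP in 1% FBS DMEM, stimulated with 500 pg/mL TGF-beta after compound addition. %Activity was normalised to no-cell wells (complete cell-killing) and DMSO (no toxicity), and curves were fitted and classified.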
Numbers without * were called inactive; i = inactive; ? = inconclusive; . = no result shown; [ ] = dose if it differs, or a comment. The call rests on the fitted dose curve; in most records, active means well fitted curve in the direction sought with a large enough effect; inconclusive means small, poorly fitted or top-dose-only effect, or another doubt; inactive means no such curve, though single readings can be large; an effect the other way counts as inactive or inconclusive. Potency means the concentration at half of the fitted maximal effect.

SMILES	ATXN2 expr inh	S2 tox	HT1080NT lethal	HT1080 IDH1KD tx	TGFb inhibitor	HepG2 viability
NNC(=O)/C(=N/Nc1ccccc1)S(=O)(=O)c1ccc(Cl)cc1	14µM*	?	?	?	-34%	-3%
CC(C)N(Cc1cn[nH]c1-c1ccc(-c2ccccc2)cc1)Cc1nccn1C	?	?	15µM*	21µM*	?	-14%
CCc1ccc(NS(=O)(=O)c2ccc(-c3cc(C)no3)cc2)cc1	.	.	.	.	?	11µM*
CC(C)C[C@@H]1COc2cccc(N3CCN(Cc4ccccc4F)CC3)c2S(=O)(=O)N1	?	?	-3%	-17%	.	.
O=C(Nc1ccccc1)c1nnsc1S(=O)c1ccc(Cl)cc1 (stereo unspecified)	?	?	?	-22%[9.24 µM]	?	-89%
O=C(N/N=C/c1c(O)ccc2ccccc12)c1ccc(CO)nc1	4µM*	i	-16%	?	-5%	-23%
CN(Cc1cnc2nc(N)nc(N)c2n1)c1ccc(C(=O)NC(CCC(=O)O)C(=O)O)cc1C(F)(F)F (stereo unspecified)	?	i	?	0.15µM*	-25%	-63%
O=C([C@@H]1C[C@@H](Sc2nc3ccccc3[nH]2)CN1CC1CCCCC1)N1CCOCC1	.	i	.	.	.	.
O=C(Nc1ccc2nc(SCC(=O)N3CCOCC3)sc2c1)c1ccccc1Cl	.	.	.	.	?	-13%
NC(=S)N/N=C/c1ccc(-c2cc(Cl)cc(Cl)c2)o1	-8%	?	5%	8%	?	-28%
Cc1ncc(CO)c2c1Oc1nc(-c3ccccc3)nc(SCC(=O)Nc3cccc(O)c3)c1C2	.	?	-19%	7%	13µM*	-39%
COc1ccc(C(C#N)=C2C=CC(=NO)C=C2)cc1	56%	?	15µM*	10µM*	?	i
Cc1cnc(C)c(-c2cc(F)cc3c2OC(CNC(=O)Cc2ccccc2C)C3)n1 (stereo unspecified)	.	i	.	.	.	.
CCCCc1c(-c2ccccc2OC)ncn1Cc1cccc(-c2ccccc2)c1	28µM*	?	21µM*	?	.	.
C/C(=N/Nc1ccnc2cc(Cl)ccc12)c1ccc(N)cc1	0%	25µM*	?	?	?	-47%
COc1ccc(C[C@H]2CN3C(=NC[C@@H]3C(C)C)N2C[C@H](C)NC(=O)c2ccc(C)c(Br)c2)cc1	?	18µM*	-10%	-26%	?	-58%
Cc1cc(F)ccc1N1CCC(N2CCN(CCC(C)C)C(CCO)C2)CC1 (stereo unspecified)	-30%	i	18µM*	?	7%	-19%
Cc1ccccc1OCC(=O)Nc1ccc(C(=O)OCc2cc(=O)n3c(C)csc3n2)cc1	.	.	.	.	1%	-7%
O/N=C/c1ccc2cccc(OCc3ccccc3)c2n1	-3%	i	-4%	-2%	-22%	-9%
CCCCC12CN3CC(C)(CN(C1)C3c1c[nH]c3ccccc13)C2=O (stereo unspecified)	9%	i	.	.	-26%	4%
Cc1nc2cccnc2n1-c1cccc(C(=O)NCc2ccc(OC(C)C)cc2)c1	.	.	.	.	0%	-20%
CC(C)(C)Cn1c(N)nc2ccc(-c3[nH]c(C(C)(C)C)nc3-c3ccc(F)cc3)nc21	27µM*	.	.	.	.	.
c1ccc2nc(-c3nc4ccccc4o3)ccc2c1	?	i	10µM*	13µM*	?	-80%
O=C(Nc1cc(C(=O)N2CCN(CCO)CC2)c2c(c1)ncn2C1CCCC1)c1ccccc1	.	i	.	.	.	.
O=C(NCc1ccccn1)c1cnn(-c2nccc(-c3cc4ccccc4o3)n2)c1C1CC1	.	i	.	.	.	.
O=c1cc(N/N=C/c2ccccc2)[nH]c(=O)[nH]1	?	?	3.7µM*	7.3µM*	9%	4%
